Data published in PubChem BioAssay (Tox21).
“And” between values parts separate entries of the source, which are not always exact repeats. Identical values can stand only once. Inconclusive results are not listed. Entries that show only a call come without a potency. Some structures have more than one record in an assay (separate samples or runs), and their calls can disagree. The source made the active and inactive calls. Calls come from the whole dose curve; as a rule, active = well fitted curve in the direction sought with a large enough effect in the repeat runs; inconclusive = weak or mixed curves; inactive = no such curve, though single readings can be large; an effect the other way counts as inactive or inconclusive.

Experiment: qHTS RealTime-Glo MT Cell Viability Assay in HepG2 cells - 0 hour (AID 1224889); note: nearly all actives have a fitted effect of over 50% in size
Conditions: RealTime-Glo luminescence; series mostly up to 76.8 µM
Summary of the method: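 Tox21 10K library screened in qHTS format on HepG2 cells carrying RealTime-Glo reagents. Compounds were added after a 5 h preincubation, and the luminescent signal from continuous culture was measured repeatedly during 40 h treatment.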

Row | SMILES | outcome
1 | CCC12COCN1COC2 | inactive
2 | CC(C)NC(=O)N1CC(=O)N(c2cc(Cl)cc(Cl)c2)C1=O | inactive
3 | C1CC2OC2CC1C1CO1 (stereo not given) | inactive
4 | CC(C#N)CCC#N (stereo not given) | inactive
5 | Nc1ccccc1C(=O)O | inactive
6 | CCOP(=S)(OCC)SCCSCC | inactive
7 | [O-][Cl+2]([O-])O | inactive
8 | Clc1cccc(Cl)c1Cl | inactive

Experiment: A CellTox Green Cytotoxicity Assay to monitor cytotoxicity in HepG2 cells - 8 hour (AID 1224890); note: nearly all actives have a fitted effect of over 45% in size; note: potency is the fitted concentration of half-maximal effect
Conditions: CellTox Green fluorescence; series mostly up to 76.8 µM
Summary of the method: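 Nonlytic assay: viable cells exclude the dye, so fluorescence scales with cell death. HepG2 at 600 cells/well, compounds added after 5 h, signal read across 40 h.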

Row | SMILES | Potency
9 | c1ccc(OP(Oc2ccccc2)Oc2ccccc2)cc1 | inactive
10 | COC(=O)c1ccccc1N | inactive
11 | CCOP(=S)(OCC)Oc1cnc2ccccc2n1 | inactive
12 | CCCN(CCC)N=O | inactive
13 | CN(N=O)c1ccccc1 | inactive
14 | CC(C)OC(=O)Nc1cccc(Cl)c1 | inactive
15 | CCCCOC(=O)c1ccccc1C(=O)OCCCC | inactive
16 | CCCCN(CCCC)SN(C)C(=O)Oc1cccc2c1OC(C)(C)C2 | inactive
17 | CC(NC(C)(C)C)C(=O)c1cccc(Cl)c1 (stereo not given) | inactive
18 | CC(C)(C)C(O)(CCc1ccc(Cl)cc1)Cn1cncn1 (stereo not given) | inactive
19 | CC(C)C#N | inactive
20 | Cc1cc(Cl)ccc1O | inactive
21 | O=S(=O)(c1ccc(O)cc1)c1ccc(O)cc1 | inactive
22 | Cc1ccc([N+](=O)[O-])cc1C | inactive
23 | C1CN2CCN1CC2 | inactive and 24.5 µM (active)
24 | CC(C)(Cl)Cl | inactive
25 | CC(C)(C)OOC(=O)c1ccccc1 | inactive
26 | CCc1cccc(C)c1N(C(=O)CCl)C(C)COC (stereo not given) | inactive
27 | c1ccc2c(c1)Oc1ccccc1O2 | inactive

Row | SMILES | Potency
28 | O=[N+]([O-])c1ccc(Oc2ccc(Cl)cc2Cl)cc1 | inactive
29 | CCC[N+](=O)[O-] | inactive
30 | Nc1c(Cl)c(Cl)nc(C(=O)O)c1Cl | inactive
31 | CC(=O)C=C(C)C | inactive
32 | C#CC(C)(C)NC(=O)c1cc(Cl)cc(Cl)c1 | inactive
33 | CN(C)CCO | inactive
34 | OC(O)C(Cl)(Cl)Cl | inactive
35 | CC1C=[C-]C=C1.[C-]#[O+].[C-]#[O+].[C-]#[O+].[Mn] | inactive
36 | CCN(CC)c1ccccc1 | inactive
37 | CCC(C)(CC)c1cc(NC(=O)c2c(OC)cccc2OC)on1 | inactive
38 | CCC12COCN1COC2 | inactive
39 | CC(C)NC(=O)N1CC(=O)N(c2cc(Cl)cc(Cl)c2)C1=O | inactive
40 | C1CC2OC2CC1C1CO1 (stereo not given) | inactive
41 | CC(C#N)CCC#N (stereo not given) | inactive
42 | Nc1ccccc1C(=O)O | inactive
43 | CCOP(=S)(OCC)SCCSCC | inactive
44 | [O-][Cl+2]([O-])O | inactive
45 | Clc1cccc(Cl)c1Cl | inactive
